What all share (test): qHTS profiling for inhibitors of Plasmodium falciparum proliferation (AID 504749); further: nearly all actives have a fitted effect of over 60% in size
Holding throughout (details): P. falciparum in erythrocytes, SYBR Green DNA, 72 h; series mostly up to 28.7 µM

One assay deals with CP201. In outline: (§1)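 P. falciparum-infected erythrocytes (0.3% parasitemia, 2.5% hematocrit final) were exposed to compounds for 72 h at 37 C in 5% CO2, then lysed with SYBR Green buffer overnight at room temperature; parasite DNA fluorescence was normalized to artemisinin and DMSO controls.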
The next assay relates to CP203. In outline: as §1
Another assay concerns CP211. The essentials:
as §1

A further assay deals with CP215. In outline:
as §1

In the next assay the test system is CP217. In outline:
as §1

The test system of another assay is CP237. In outline:
as §1

The next assay deals with CP238. In outline:
as §1

The subject of another assay is CP247. In outline: as §1
The subject of a further assay is CP250. In outline: as §1
The next assay relates to CP252. In outline:
as §1

Experimental findings from PubChem BioAssay (NCATS) are described below.

SMILES strings stand for the structures. Inconclusive results are not listed. Activity calls are given as the source filed them. The call rests on the fitted dose curve; in most records, active means well fitted inhibition curve with a large enough effect; inconclusive means small, poorly fitted or top-dose-only effect; inactive means flat fitted curve, though single readings scatter.
Potency means the concentration at half of the fitted maximal effect.

Regarding `CC=CC1=C(C(=O)O)N2C(=O)[C@H](NC(=O)[C@H](N)c3ccc(O)cc3)[C@@H]2SC1`, the Potency entry in the assay with CP201, in the assay on CP203, with CP211, in the assay on CP215, with CP217 and with CP237 was “inactive” throughout. Also, the Potency entry in the assay with CP238, in the assay on CP247, with CP250 and in the assay on CP252 was “inactive” each time.
As to `CC(C)(C)NC(=O)[C@H]1CN(Cc2cccnc2)CCN1C[C@@H](O)C[C@@H](Cc1ccccc1)C(=O)N[C@H]1c2ccccc2C[C@H]1O`, the Potency in the assay with CP201 is 16900 nM (active); in the assay on CP215, 15100 nM (active); with CP217, 11200 nM (active); in the assay on CP237, 8910 nM (active); in the assay on CP247, 11200 nM (active); in the assay with CP252 it was 12600 nM (active).
As for `Nc1ccn([C@@H]2CS[C@H](CO)O2)c(=O)n1`, the Potency result in the assay on CP201, with CP203, with CP211, in the assay on CP215, with CP217 and in the assay on CP237 was “inactive” throughout. Moreover, the Potency entry with CP238, in the assay with CP247, with CP250 and with CP252 was “inactive” throughout.
Take `COc1c(N2C[C@@H]3CCCN[C@H]3C2)c(F)cc2c(=O)c(C(=O)O)cn(C3CC3)c12`: the Potency entry in the assay with CP201, in the assay with CP203, in the assay with CP211, with CP215, in the assay with CP217 and in the assay on CP238 was “inactive” throughout. Further, the Potency result in the assay with CP247, with CP250 and in the assay on CP252 was “inactive” each time.
As to `Nc1ccc(S(=O)(=O)Nc2ncccn2)cc1`, the Potency entry with CP201, with CP203, in the assay on CP211, in the assay on CP217, in the assay on CP237 and in the assay with CP238 was “inactive” each time. Also, the Potency result in the assay with CP247, in the assay on CP250 and in the assay with CP252 was “inactive” in each case.
With `C[C@H]1C[C@@H]2[C@@H]([C@@H](O)C[C@@]3(C)[C@H]2CC[C@]3(O)C(=O)CO)[C@@]2(C)C=CC(=O)C=C12`, the Potency entry with CP201, in the assay with CP203, in the assay with CP211, in the assay on CP215, in the assay with CP217 and in the assay with CP237 was “inactive” throughout. Also, the Potency result with CP238, in the assay on CP247, in the assay with CP250 and with CP252 was “inactive” in each case.
Take `CCC1=C[C@@H]2CN(C1)Cc1c([nH]c3ccccc13)[C@@](C(=O)OC)(c1cc3c(cc1OC)N(C)[C@@H]1[C@@](O)(C(=O)OC)[C@H](OC(C)=O)[C@]4(CC)C=CCN5CC[C@]31[C@@H]54)C2`: the Potency was 4780 nM (active) with CP201; 3010 nM (active) in the assay on CP203; 3380 nM (active) in the assay with CP211; 2130 nM (active) in the assay on CP215; 2510 nM (active) with CP217; 3980 nM (active) with CP237. For the same molecule, the Potency in the assay on CP238 was 2820 nM (active); in the assay on CP247, 3550 nM (active); with CP250, 3980 nM (active); with CP252 it was 2820 nM (active).
Regarding `Nc1ccn([C@@H]2O[C@H](CO)[C@H](O)C2(F)F)c(=O)n1`, the Potency in the assay on CP201 was 2130 nM (active); with CP203, 2690 nM (active); with CP211, 2390 nM (active); in the assay on CP215 it was 6010 nM (active); in the assay on CP217, 4470 nM (active); in the assay on CP237 it was 3550 nM (active). The Potency in the assay with CP238 was 3980 nM (active); with CP247, 1410 nM (active); with CP250, 5010 nM (active); in the assay with CP252, 3550 nM (active).
Turning to `CN1c2cc(O)c(N=NC(N)=O)cc2CC1S(=O)(=O)O` (centres undefined), the Potency entry in the assay on CP201, in the assay with CP203, in the assay with CP211, in the assay with CP215, in the assay on CP217 and in the assay with CP237 was “inactive” throughout. The Potency entry in the assay on CP238, with CP247, in the assay on CP250 and with CP252 was “inactive” throughout.
As to `CC[C@H]1CN2CCc3cc(OC)c(OC)cc3[C@H]2C[C@@H]1C[C@@H]1NCCc2cc(OC)c(OC)cc21`, the Potency in the assay with CP201 is 675 nM (active); in the assay on CP203 it was 379 nM (active); in the assay on CP211, 675 nM (active); with CP215, 536 nM (active); in the assay on CP217 it was 708 nM (active); with CP237, 126 nM (active). In addition, the Potency was 316 nM (active) with CP238, 398 nM (active) in the assay with CP247, 316 nM (active) with CP250 and 562 nM (active) in the assay on CP252.
Take `COC(=O)C[C@](O)(CCCC(C)(C)O)C(=O)O[C@@H]1C(OC)=C[C@]23CCCN2CCc2cc4c(cc2[C@H]13)OCO4`: the Potency with CP201 is 42.6 nM (active); in the assay with CP203 it was 33.8 nM (active); in the assay with CP211, 30.1 nM (active); in the assay on CP215, 33.8 nM (active); with CP217 it was 31.6 nM (active); in the assay with CP237, 15.8 nM (active). Also, the Potency in the assay with CP238 is 28.2 nM (active); in the assay on CP247 it was 17.8 nM (active); with CP250 it was 28.2 nM (active); with CP252, 31.6 nM (active).
As for `COc1cc(C(=O)NS(=O)(=O)c2ccccc2C)ccc1Cc1cn(C)c2ccc(NC(=O)OC3CCCC3)cc12`, the Potency result with CP201, in the assay with CP237, in the assay with CP238, in the assay with CP250 and with CP252 was “inactive” in each case.
For the molecule `COC(=O)C1=C(C)NC(C)=C(C(=O)OCCN2CCN(C(c3ccccc3)c3ccccc3)CC2)C1c1cccc([N+](=O)[O-])c1` (centres undefined), the Potency was 7570 nM (active) with CP201; 3790 nM (active) with CP203; 3790 nM (active) in the assay with CP211; 3380 nM (active) in the assay on CP215; 3160 nM (active) with CP217; 3160 nM (active) with CP237. In addition, the Potency with CP238 is 2510 nM (active); in the assay on CP247, 3980 nM (active); in the assay on CP250, 4470 nM (active); with CP252 it was 2820 nM (active).
Take `CC1(C)O[C@@H]2C[C@@H]3[C@H]4C[C@@H](F)C5=CC(=O)C=C[C@]5(C)[C@@]4(F)[C@@H](O)C[C@]3(C)[C@]2(C(=O)CO)O1`: the Potency entry in the assay with CP217, in the assay on CP237, with CP238, in the assay with CP247, in the assay on CP250 and in the assay with CP252 was “inactive” in each case.
Turning to `O=C(O)CO.[NH2-].[NH2-].[Pt+2]`, the Potency result with CP201, with CP203, in the assay on CP211, with CP215, in the assay with CP217 and in the assay on CP237 was “inactive” each time. The Potency entry with CP238, in the assay with CP247, in the assay with CP250 and in the assay with CP252 was “inactive” each time.
As for `O=c1[nH]c(=O)n(C2CCCO2)cc1F` (centres undefined), the Potency entry with CP201, in the assay with CP203, with CP211, with CP217, in the assay with CP237 and in the assay on CP238 was “inactive” each time. Besides, the Potency entry with CP247, in the assay with CP250 and in the assay on CP252 was “inactive” throughout.
